{"source": "PubChem BioAssay AID1578", "about": "(Sanford-Burnham Center for Chemical Genomics, 2009)", "note": "Among all 290,000 compounds or so, about 3,000 (1%) were called active. No stated cut-off is given here; in the data, active means inhibition mostly above about 36% (no sharp cut-off); inactive means mostly below about 34%. Shown is part of a subset that was picked to be rich in actives.", "data": [{"experiment": "NOD1 signaling inhibitors, primary screen, cell-based, luminescence, uHTS (AID 1578);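 further: HEK-293T reporter cells stimulated with the NOD1 agonist gamma-tri-DAP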", "conditions": "NOD1-driven NF-kB luciferase reporter cells, at 4 µM, active compounds read high", "values": [{"smiles": "C=CCN=C1NN=C(c2cc(C)n(CC=C)c2C)CS1", "inhibition": "85.5% (active)"}, {"smiles": "Cc1ccc(C)c(OCC(=O)Nc2cccc(S(=O)(=O)NC3=NCCCCC3)c2)c1", "inhibition": "-2.9% (inactive)"}, {"smiles": "C=CCOc1ccc(Br)cc1/C=C1/SC(=Nc2ccc(C(=O)O)cc2)NC1=O", "inhibition": "40.4% (active)"}, {"smiles": "COc1ccc(CCn2c(C)cc(C(=O)CCl)c2C)cc1OC", "inhibition": "59.7% (active)"}, {"smiles": "Cc1ccc(S(=O)(=O)c2nc(S(C)(=O)=O)sc2N2CCCC2)cc1", "inhibition": "-19.8% (inactive)"}, {"smiles": "COc1cc(OC)cc(C(=O)O/N=C(\\N)c2ccccn2)c1", "inhibition": "-12.2% (inactive)"}, {"smiles": "CC(CC(=O)NCCc1ccc(F)cc1)c1ccccc1", "note": "(stereo unspecified)", "inhibition": "-24.3% (inactive)"}, {"smiles": "Cc1cc(/C=C2\\Sc3ccccc3N2C)cc(C)[n+]1CC1CCCO1", "note": "(stereo unspecified)", "inhibition": "56.7% (active)"}, {"smiles": "COc1ccc(C(=O)NCCNc2ccc([N+](=O)[O-])cc2)cc1", "inhibition": "-51.3% (inactive)"}, {"smiles": "COc1ccc2cc(C(=O)/C=C/c3cc(OC)c(O)c(OC)c3)ccc2c1", "inhibition": "62.6% (inactive)"}, {"smiles": "C=CCNC(=S)Nc1ccc(OC(F)F)c(Cl)c1", "inhibition": "-16.4% (inactive)"}, {"smiles": "COC(=O)c1c(NC(=O)CN2C(=O)NC3(CCC(C(C)(C)C)CC3)C2=O)sc2c1CCCCC2", "note": "(stereo unspecified)", "inhibition": "-10.4% (inactive)"}, {"smiles": "O=C(CSc1cccc2cccnc12)N/N=C/c1ccncc1", "inhibition": "-32.7% (inactive)"}, {"smiles": "O=C(Nc1ccc(C(=O)N2CCCC2)cc1)c1ccc(F)cc1Cl", "inhibition": "-14% (inactive)"}, {"smiles": "c1ccc(CN2C3=NCCCN3c3ccccc32)cc1", "inhibition": "-21.5% (inactive)"}, {"smiles": "O=C(CCc1ccccc1O)N/N=C/c1ccc(Sc2cccc3cccnc23)o1", "inhibition": "89.3% (active)"}, {"smiles": "Clc1ccc(-c2nn3c(-c4ccncc4)nnc3s2)c(Cl)c1", "inhibition": "59% (active)"}, {"smiles": "Cc1[nH]c(-c2ccc(F)cc2)cc1C(=O)N1CCN(c2ccccc2)CC1", "inhibition": "-4.4% (inactive)"}, {"smiles": "Cc1cc(NC(=O)c2ccccc2F)n(-c2nc3ccccc3[nH]2)n1", "inhibition": "-8.4% (inactive)"}, {"smiles": "CCC1(C)Cc2ccccc2-c2nc3n(c(=O)c21)CCS3", "note": "(stereo unspecified)", "inhibition": "5.3% (inactive)"}, {"smiles": "Cc1cccc(N=Nc2ccc(O)c3ncccc23)c1", "inhibition": "108% (active)"}, {"smiles": "CCOc1ccc(C(=O)CCN2CCCCCC2)cc1", "inhibition": "70.2% (active)"}, {"smiles": "Nc1ccc(-c2ncc(-c3ccccc3)o2)cc1", "inhibition": "46.7% (active)"}, {"smiles": "Cc1c(C)c2ccc(O)c(CN3CCCC3)c2oc1=O", "inhibition": "15.3% (inactive)"}, {"smiles": "CCOC(=O)C1CCCN(C(=O)CNC(=O)c2nn(-c3ccc(OC)c(Cl)c3)c(=O)c3ccccc23)C1", "note": "(stereo unspecified)", "inhibition": "-5.1% (inactive)"}, {"smiles": "O=C(Nc1ccccc1)c1nnsc1S(=O)(=O)c1ccc(Cl)cc1", "inhibition": "67.9% (inactive)"}, {"smiles": "CC(C)(C)c1ccc(-c2cc(-c3ccccc3O)[nH]n2)cc1", "inhibition": "25.5% (inactive)"}, {"smiles": "CN(C[C@H](CC1CCCCC1)N(C[C@H](Cc1ccccc1)N(CCc1ccccc1)N=O)N=O)N=O", "inhibition": "-18.5% (inactive)"}, {"smiles": "Cc1c(NS(=O)(=O)c2ccc3c(c2)NC(=O)CC(=O)N3)cccc1[N+](=O)[O-]", "inhibition": "-6.1% (inactive)"}, {"smiles": "O=S(=O)(Nc1cccc(-c2cn3cccnc3n2)c1)c1ccc(F)cc1", "inhibition": "-1.4% (inactive)"}, {"smiles": "CCOC(=O)/C(C#N)=C/c1c(N2CCCCCC2)nc2ccccn2c1=O", "inhibition": "0.9% (inactive)"}, {"smiles": "Cc1c(CCOC(=O)c2cc([N+](=O)[O-])cc([N+](=O)[O-])c2)sc[n+]1CC(=O)c1ccc(Br)cc1", "inhibition": "49.3% (active)"}, {"smiles": "CCOC(=O)c1nnn2c1nc(N1CCOCC1)c1ccccc12", "inhibition": "3.1% (inactive)"}, {"smiles": "Cc1[nH]c(=S)[nH]c(=O)c1CCCO", "inhibition": "-25.6% (inactive)"}, {"smiles": "Cc1nc(C)n(CCNC(=O)c2ccco2)n1", "inhibition": "-15.3% (inactive)"}, {"smiles": "COC(=O)c1ccc(NC(=O)NCCCl)cc1", "inhibition": "-34.1% (inactive)"}, {"smiles": "O=C(CN(Cc1ccccc1)C(=O)CCC(=O)Nc1nccs1)NCc1ccco1", "inhibition": "-21.9% (inactive)"}, {"smiles": "O=S(=O)(c1cccs1)N1CN(Cc2ccc(F)cc2)c2nc3ccccc3nc21", "inhibition": "6.3% (inactive)"}, {"smiles": "CCOc1ccc(NC(c2ccccc2)P(=O)(OC)OC)cc1", "note": "(stereo unspecified)", "inhibition": "73.2% (active)"}, {"smiles": "CCCCn1c(SCC(=O)c2ccccc2)nc2ccsc2c1=O", "inhibition": "21.6% (inactive)"}, {"smiles": "O=C1CC(c2ccccc2F)c2cc3c(cc2N1)CCC3", "note": "(stereo unspecified)", "inhibition": "8.6% (inactive)"}, {"smiles": "O=C(NC1CC2CCC(C1)N2Cc1ccco1)c1ccccc1", "note": "(stereo unspecified)", "inhibition": "-29.6% (inactive)"}, {"smiles": "COc1ccc(C(=O)CSc2cc(C)nc(SCC(=O)c3ccc(C)cc3)n2)cc1", "inhibition": "63.1% (active)"}, {"smiles": "O=c1[nH]c2ccc(Cl)cc2c(-c2ccccc2)c1SC(=S)N1CCCCC1", "inhibition": "47% (inactive)"}, {"smiles": "CCOC(=O)CSc1cccc2cccnc12", "inhibition": "85.4% (active)"}, {"smiles": "COc1ccc(/C=C(\\C#N)c2nc3ccccc3[nH]2)cc1O", "inhibition": "12% (inactive)"}, {"smiles": "CCOc1ccc(N(CC)C(=O)Cc2c(C(=O)O)n(C)c3ccccc23)cc1", "inhibition": "-11.1% (inactive)"}, {"smiles": "CCOc1ccc2c(c1)OC(c1ccc(OC)cc1)(C(F)(F)F)NC2=O", "note": "(stereo unspecified)", "inhibition": "-30.6% (inactive)"}, {"smiles": "Cn1nc([N+](=O)[O-])c(C(C#N)c2nc3ccccc3n2C)c(Cl)c1=O", "note": "(stereo unspecified)", "inhibition": "23.7% (inactive)"}, {"smiles": "COc1ccccc1CNC(=O)Cn1nnnc1CN(C)C(C)C", "inhibition": "-103% (inactive)"}, {"smiles": "Cc1ccc(N2C(S)=C(C#N)C(=O)NC2c2ccco2)cc1", "note": "(stereo unspecified)", "inhibition": "-33.2% (inactive)"}, {"smiles": "O=C(COc1ccc(S(=O)(=O)N2CCOCC2)cc1Cl)NCc1ccccn1", "inhibition": "-57.1% (inactive)"}, {"smiles": "O=C(NCc1ccccc1)C1=C[C@@H](C2CC2)C[C@@H](OCCCCO)O1", "inhibition": "-27.5% (inactive)"}, {"smiles": "CC(C)(C)SCCNS(=O)(=O)c1ccc2ccccc2c1", "inhibition": "7.5% (inactive)"}, {"smiles": "COCc1cc(Sc2ccc(Cl)cc2)nc(C)n1", "inhibition": "-2.4% (inactive)"}, {"smiles": "NC(=O)c1cc2cc(Cl)ccc2oc1=Nc1cccc(C(F)(F)F)c1", "inhibition": "-9.4% (inactive)"}, {"smiles": "Cc1ccsc1C=Nc1ccc(O)cc1", "inhibition": "27.4% (inactive)"}, {"smiles": "CCOc1ccc(C(=O)NCCC(=O)N2CCC3(CC2)NCCc2[nH]cnc23)cc1", "inhibition": "-23.8% (inactive)"}, {"smiles": "Oc1c(Br)cc(Br)cc1C=NCc1ccccc1", "inhibition": "-5.4% (inactive)"}, {"smiles": "CC1CCN(CCCNC(=O)c2ccc3c(Cl)c4c(nc3c2)CCCC4)CC1", "inhibition": "0.2% (inactive)"}, {"smiles": "O=C1C=C(c2ccccc2)C[C@H](c2cccs2)[C@H]1n1cnc([N+](=O)[O-])c1", "inhibition": "-24.8% (inactive)"}]}]}
